Test results reported in PubChem BioAssay AID1851 (National Center for Advancing Translational Sciences (NCATS), 2009).
About 4,000 (25%) of roughly 16,000 compounds were called active. Another 26% or so got no clear call; they are omitted. Not all results are given here. A number with no mark means an inactive call. Calls come from the whole dose curve; as a rule, active = well fitted curve in the direction sought with a large enough effect; inconclusive = small, poorly fitted or top-dose-only effect, or effect the other way; inactive = no such curve, though single readings can be large or run the other way.

Biological target: Cytochrome P450 2C9 (Homo sapiens) (UniProt P11712)
Assay: Cytochrome panel assay with activity outcomes
Settings: recombinant CYP, pro-luciferin dealkylation, luminescence, p450-cyp2c9; series mostly up to 57.1 µM; activity, negative = inhibition: at the top concentration
% is set by controls: 0 for no effect and ±100 for the full control effect.

Sequence of Cytochrome P450 2C9 (Homo sapiens) (P11712 whole entry, looked up): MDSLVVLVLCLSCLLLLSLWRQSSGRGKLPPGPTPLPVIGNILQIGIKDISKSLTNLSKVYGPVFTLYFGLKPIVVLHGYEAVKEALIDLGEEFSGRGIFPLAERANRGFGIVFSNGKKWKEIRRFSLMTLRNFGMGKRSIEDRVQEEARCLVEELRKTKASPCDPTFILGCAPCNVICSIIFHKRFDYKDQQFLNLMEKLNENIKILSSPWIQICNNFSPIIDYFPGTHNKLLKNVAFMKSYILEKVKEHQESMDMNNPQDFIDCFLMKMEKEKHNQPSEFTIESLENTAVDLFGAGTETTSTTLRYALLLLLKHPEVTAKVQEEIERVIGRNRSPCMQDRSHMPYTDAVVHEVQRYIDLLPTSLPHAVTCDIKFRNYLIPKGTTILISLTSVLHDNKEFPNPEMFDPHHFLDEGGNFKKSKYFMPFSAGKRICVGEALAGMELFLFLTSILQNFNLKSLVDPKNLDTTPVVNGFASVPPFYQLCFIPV

Compound | AC50 | activity, negative = inhibition
CCc1ccc(NC(=O)c2cc(C(C)C)on2)cc1 |  | -27.1%
CC(=O)OC[C@@H]1O[C@@H](O/N=C2/C[C@@H](O)[C@@H](O)[C@@H]3[C@@H]4C(=O)N(C[C@@H]5CCCO5)C(=O)[C@H]4CC[C@H]23)[C@H](OC(C)=O)[C@H](OC(C)=O)[C@@H]1OC(C)=O |  | 5.35% [at 11.4 µM]
Cc1cc2ncn(/N=C/c3ccc([N+](=O)[O-])o3)c2cc1C |  | -25.5%
O=C(NCc1ccccc1Cl)c1cnccn1 |  | -20.1%
COc1ccc(-c2nc(-c3cccc(C)c3)nc(N3CCN(C)CC3)c2C#N)cc1 | 7.94 µM (active) | 
C[N+](C)(C)CC(=O)O |  | 6.18%
CCCCCC1=C2CNC(CC(C)C)(C(=O)OC)C=C2C(C)C1=O (stereo not drawn) | 3.16 µM (active) | 
Nc1ccc(N2C(=O)c3ccccc3C2=O)c(Cl)c1 |  | 12.8%
Cc1ccccc1-c1cc(Nc2ccccc2)ncn1 |  | 20.2% [at 2.29 µM]
O=C(Cn1cc(C(=O)c2ccco2)c2ccccc21)NCc1ccco1 | 14.1 µM (active) | 
CN(Cc1ccccc1)S(=O)(=O)c1ccc(OCC(=O)N2CCOCC2)cc1 | 14.1 µM (active) | 
O=C1/C(=C\c2ccccn2)SC(=S)N1Nc1ncc(C(F)(F)F)cc1Cl | 5.01 µM (active) | 
O=[N+]([O-])c1cc(/C=N/O)ccc1SCc1ccccc1 |  | 19.7%
O=c1[nH]c(SCc2cccc([N+](=O)[O-])c2)nc2nc[nH]c12 |  | 4.13% [at 11.4 µM]
Cc1c(Br)c([N+](=O)[O-])nn1CC(=O)NCc1cccs1 |  | -30.1%
COc1ccc(S(=O)(=O)NNC(=O)C2Cc3c(ccc4ccccc34)O2)cc1 (stereo not drawn) | 7.94 µM (active) | 
Clc1ccc2c(c1)C1=C(C(c3ccncc3)O2)C(c2ccc(Br)cc2)n2ncnc2N1 (stereo not drawn) | 1.41 µM (active) | 
O=C(CCNC(=O)c1ccccc1)OCN1C(=O)c2ccccc2C1=O |  | -12.5%
CCCCCCCCCCCCC/C=C\[C@@H](O)[C@H](CO)NC(C)=O | 3.16 µM (active) | 
O=C(c1csnn1)N1CCC[C@@]2(CCN(Cc3nccs3)C2)C1 |  | -2.79%
CCN(C(=S)Nc1ccccc1F)C1CCCCC1 |  | -17%
CC1(c2ccccc2)NC(=O)N(CC(=O)NCCC2=CCCCC2)C1=O (stereo not drawn) | 25.1 µM (active) | 
O=C(Nc1cccc2nsnc12)c1ccc(-c2cccc(Cl)c2)o1 |  | -23.8%
O=c1[nH]c(=O)n([C@@H]2C[C@H](O)[C@H](CO)O2)cc1C(F)(F)F |  | 3.12% [at 25.6 µM]

Compound | AC50 | activity, negative = inhibition
COc1ccc(NC(=O)CC#N)cc1OC |  | -4.95%
C[C@@H](C(=O)NCCc1c[nH]c2ccccc12)[C@@H]1C[C@@]1(C)[C@@H](NC(=O)OCc1ccccc1)c1ccccc1 | 2.51 µM (active) | 
Cc1cc(C)c(S(=O)(=O)N2CCCCC2)c(C)c1N(C)S(=O)(=O)c1ccccc1 | 2 µM (active) | 
CN1CCN(CC(=O)N2c3ccccc3Sc3cc4ccccc4cc32)CC1 |  | 5.77% [at 11.4 µM]
CCCSc1nnc2n(N)c(=O)c3ccccc3n12 |  | -23.6%
O=C(O)c1nn(-c2ccccc2-c2n[nH]c(=O)[nH]c2=O)c(=O)[nH]c1=O |  | -7.45% [at 11.4 µM]
COCCNc1nc(SCc2ccccc2)nc2sc3c(c12)CCC3 | 3.16 µM (active) | 
COc1ccc(-c2cc([C@H](O)[C@@H]3CCCCN3)c3ccccc3n2)cc1 |  | 3.54% [at 11.4 µM]
Cn1c(=O)[nH]c(=O)c2c1nc(CN1CCOCC1)n2CCCO |  | 23.1%
Cc1cc(C(=O)N[C@@H](c2ccccc2)[C@]2(C)C[C@H]2[C@@H](C)C(=O)Nc2ccc3ccccc3c2)n(C)n1 | 3.98 µM (active) | 
COc1ccc(NC(=O)COC(=O)Cn2c(C)nc3ccccc32)cc1OC |  | -22.4%
Cc1nc(Oc2ccc(Cl)cc2)c2oc3ccccc3c2n1 |  | -25.9%
CC(C)N1CCC(=NNC(=O)c2ccc(Br)o2)CC1 |  | -17%
CO[C@H]1C=CO[C@]2(C)Oc3c(C)c(O)c4c(O)c(c5c(c4c3C2=O)NC2(CCN(CC(C)C)CC2)N=5)=NC(=O)C(C)=CC=C[C@@H](C)[C@@H](O)[C@@H](C)[C@@H](O)[C@@H](C)[C@@H](OC(C)=O)[C@@H]1C |  | 5.75% [at 25.6 µM]
COc1ccc(-c2nc3cnc(N(C)C)nc3n(Cc3cccs3)c2=O)cc1 |  | 17.4%
COc1ccc(C(=O)N2CCC3(CC2)CCN(c2ccncc2)CC3)cc1 |  | 1.22%
CC(Sc1nnc(Cc2cccs2)n1C1CCCCC1)C(N)=O (stereo not drawn) |  | -26.6%
CC(=O)OC[C@@H]1O[C@@H](O/N=C2/C[C@@H](O)[C@@H](O)[C@@H]3[C@@H]4C(=O)N(C[C@@H]5CCCO5)C(=O)[C@H]4CC[C@@H]23)[C@H](OC(C)=O)[C@H](OC(C)=O)[C@@H]1OC(C)=O |  | -5.55% [at 11.4 µM]
COc1ccc(-c2nc3cnc(N4CCN(C)CC4)nc3n(Cc3cccs3)c2=O)cc1 |  | 10.4%
O=C(O)c1cc(S(=O)(=O)N2CCCCC2)ccc1F |  | -28%
COc1ccc(N2C(=O)NC(NC(=O)c3ccncc3)(C(F)(F)F)C2=O)cc1 (stereo not drawn) | 6.31 µM (active) | 
Clc1ccc([C@H](Cn2ccnc2)OCc2csc3c(Cl)cccc23)c(Cl)c1 | 0.316 µM (active) | 
CN(C)c1ccc(-c2nccc(NCc3cccs3)n2)cc1 |  | -21.1% [at 2.29 µM]
COc1ccc(CCN(C(=O)C(F)(F)F)C(C(=O)NC2CCCC2)c2cccs2)cc1 (stereo not drawn) | 3.16 µM (active) | 
